Test results published in PubChem BioAssay (NCATS).
Results filed as inconclusive are left out. Values without a mark were called inactive. The call rests on the fitted dose curve.

Assay: qHTS assay for small molecule disruptors of the mitochondrial membrane potential - 5 hr assay (AID 651755); further: nearly all actives have a fitted effect of over 40% in size
Settings: JC-1-type ratio dye; series mostly up to 92.2 µM; ratio change, negative = disruption: at the top concentration
From the text: National Center for Advancing Translational Sciences [NCATS]
NIH Chemical Genomics Center [NCGC]
National Institutes of Environmental Health Sciences [NIEHS]
National Toxicology Program [NTP]
Mitochondrial membrane potential (MMP), one of the parameters for mitochondrial function, is generated by mitochondrial electron transport chain that creates an electrochemical gradient by a series of redox reactions. This gradient drives the synthesis of ATP, a crucial molecule for various cellular processes. Measuring MMP in living cells is commonly used to assess the effect of chemicals on mitochondrial function. […] The dye accumulates in the mitochondria of healthy cells as aggregates, with red fluorescence. The mitochondrial potential collapses and the dye can no longer accumulate in the mitochondria and remains in the cytoplasm in monomers, with green fluorescence.
2,000 HepG2 cells in 5 uL/well were dispensed into black, clear-bottom 1536-well plates using a Multidrop Combi (Thermo Scientific) dispenser. The assay plates were incubated overnight at 37C to allow cells to attach to the wells, followed by the transfer of 23 nL compound or DMSO vehicle by a pin tool (Kalypsys). The plates were incubated for 5 hr at 37C and 5% CO2, followed by the addition of 5 uL of 2X Mito-MPS dye (BD Biosciences) into each well using Flying Reagent Dispenser (Aurora Discovery) and then following 30 min incubation at 37C. Fluorescence intensity (490nm excitation and 535nm emission for monomers; and 540nm excitation and 590nm emissions for aggregates) was measured using an Envision plate reader.
On the % scale 0 is the no-effect control and ±100 the full control effect.

SMILES | ratio change, negative = disruption [%]
Cc1cccc([N+](=O)[O-])c1C(=O)O | 0.258
C=C(C)C1CC=C(C)C(OC(C)=O)C1 (stereo not given) | 0.493
C=Cc1ccccn1 | -0.857
CCCCCCCCN | -1.3
Cc1cccc(C)c1O | 4.4
Cc1ccc(Cl)cc1 | 0.627
CCOC(=O)C(C)C(C)=O (stereo not given) | 1.74
NC=O | -2.08
CCCCCCO | 1.39
CN(C)c1cccc(O)c1 | 9.12
O=C1OC(=O)c2c(Br)c(Br)c(Br)c(Br)c21 | 2.17
BrC(Br)C(Br)Br | 3.23
Cc1ccc(C)c(O)c1 | 0.525
CN(C)CCCCl | 7.39
COc1ccccc1[N+](=O)[O-] | -0.293
Nc1nc(CC(=O)O)cs1 | -2.82
NC(=S)NNC(N)=S | 1.2
CSc1ccc(C=O)cc1 | -0.0157
Cc1ccccc1C(=O)O | 2.79
CC(=O)c1nccs1 | -0.198

SMILES | ratio change, negative = disruption [%]
CCCCCNCCCCC | 9.8
ON=C1CCCCC1 | 3.43
C1CCCC1 | 0.317
C1COC1 | 5.5
CCC(=O)/C=C/C1C(C)=CCCC1(C)C (stereo not given) | 8.21
COC(=O)CCC(=O)OC | 1.09
O=Cc1ccc(CO)o1 | -4.11
O=C(O)CCSSCCC(=O)O | -7.18
Cc1ccc2cccnc2c1 | -5.77
O=[N+]([O-])c1cccc(Cl)c1 | 1.77
Cc1cccc(Br)c1 | -0.793
O=C1NC(=O)c2cc([N+](=O)[O-])ccc21 | -2.29
O=C(O)CNC(=O)c1ccc([N+](=O)[O-])cc1 | 4.85
Cc1ccco1 | 0.129
CCCCC(CC)CO (stereo not given) | 1.61
COC(=O)c1ccccc1 | -1.13
CO[Si](CCCNCCC[Si](OC)(OC)OC)(OC)OC | 1.59
CC(=O)c1cc(C)oc1C | 2.96
CCC(O)C(C)(C)C (stereo not given) | -6.17
C=C(C)C(N)=O | 4.56
